Calls of active or inactive are those of the source. The calls were made as follows: active = hit-call score of the fitted dose curve at least 0.9, where 1 is the maximum; inactive = score below 0.9.
Assays:
Conditions in all cases: mRNA level, 48 h; actives raise or lower the signal
[1] = read-out: Heat shock 70 kDa protein 1 (HSPA1A), gene 3303; assay: LTEA_HepaRG_HSPA1A: Life Technologies and Expression Analysis (LTEA) Assay for Heat shock 70 kDa protein 1 (HSPA1A) using HepaRG (AID 2283502)
Summary of the method: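 Differentiated human HepaRG cells in serum-free induction medium were exposed in duplicate for 48 h to eight concentrations (top 100 uM, half-log steps, 0.5% DMSO). HSPA1A mRNA was quantified by qRT-PCR, normalized to ACTB, GAPDH and POLR2A, and fitted bidirectionally against DMSO.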

[2] = read-out: 3-Hydroxy-3-Methylglutaryl-CoA Synthase 2 (HMGCS2), HMGCS2 (gene 3158); assay: LTEA_HepaRG_HMGCS2: Life Technologies and Expression Analysis (LTEA) Assay for 3-Hydroxy-3-Methylglutaryl-CoA Synthase 2 (HMGCS2) using HepaRG (AID 2283504)
Summary of the method: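 Readout is HMGCS2 transcript by qRT-PCR, housekeeping-normalised (ACTB/GAPDH/POLR2A) and fitted bidirectionally against 0.5% DMSO. Differentiated HepaRG cells received chemicals 48 h, duplicate wells, eight half-log concentrations topping at 100 uM.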

HGF (gene 3082) = assay: LTEA_HepaRG_HGF: Life Technologies and Expression Analysis (LTEA) Assay for Hepatocyte Growth Facto (HGF) using HepaRG (AID 2283505)
Summary of the method: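 HGF transcript was quantified by TaqMan qRT-PCR against three housekeeping genes after 48 h treatment of HepaRG cells. Exposure ran in duplicate over eight half-log steps topping at 100 uM in 0.5% DMSO vehicle.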

[3] = read-out: Insulin Like Growth Factor 1 (IGF1), IGF1 (gene 3479); assay: LTEA_HepaRG_IGF1: Life Technologies and Expression Analysis (LTEA) Assay for Insulin Like Growth Factor 1 (IGF1) using HepaRG (AID 2283506)
Summary of the method: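 Differentiated human HepaRG cells were dosed for 48 h in serum-free induction medium with 0.5% DMSO, eight half-log concentrations up to 100 uM, in duplicate. IGF1 mRNA was quantified by qRT-PCR normalized to ACTB, GAPDH, POLR2A; bidirectional fitting versus DMSO.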

[4] = read-out: Intercellular Adhesion Molecule 1 (ICAM1), ICAM1 (gene 3383); assay: LTEA_HepaRG_ICAM1: Life Technologies and Expression Analysis (LTEA) Assay for Intercellular Adhesion Molecule 1 (ICAM1) using HepaRG (AID 2283507)
Summary of the method: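 ICAM1 transcript levels measured by qRT-PCR, normalized to three housekeeping genes (ACTB, GAPDH, POLR2A), after 48 h chemical exposure of HepaRG cells. Duplicate eight-point half-log series from 100 uM in 0.5% DMSO; gain or loss fitted against vehicle.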

[5] = read-out: Insulin-like growth factor-binding protein 1 (IGFBP1), IGFBP1 (gene 3484); assay: LTEA_HepaRG_IGFBP1: Life Technologies and Expression Analysis (LTEA) Assay for Insulin-like growth factor-binding protein 1 (IGFBP1) using HepaRG (AID 2283508)
Summary of the method: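 Read-out is qRT-PCR transcript level normalized to three housekeeping genes, fitted in both directions against 0.5% DMSO. Differentiated HepaRG cells received eight half-log concentrations (top 100 uM) in duplicate for 48 h in serum-free induction medium.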

[6] = read-out: Interleukin 6 Receptor (IL6R), IL6R (gene 3570); assay: LTEA_HepaRG_IL6R: Life Technologies and Expression Analysis (LTEA) Assay for Interleukin 6 Receptor (IL6R) using HepaRG (AID 2283510)
Summary of the method: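 Differentiated human HepaRG cells, plated 48 h then switched to serum-free induction medium, were dosed in duplicate for 48 h at eight half-log concentrations up to 100 uM in 0.5% DMSO. IL6R mRNA quantified by qRT-PCR, normalized to ACTB/GAPDH/POLR2A; bidirectional fit versus DMSO.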

[7] = read-out: Potassium channel subfamily K member 1 (KCNK1), KCNK1 (gene 3775); assay: LTEA_HepaRG_KCNK1: Life Technologies and Expression Analysis (LTEA) Assay for Potassium channel subfamily K member 1 (KCNK1) using HepaRG (AID 2283511)
Summary of the method: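 Gain or loss of KCNK1 mRNA is the read-out, quantified by qRT-PCR against three housekeeping genes after 48 h chemical treatment of human HepaRG liver cells. Concentrations ran from 100 uM downward in half-log steps, vehicle 0.5% DMSO.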

[8] = read-out: Keratin 19 (KRT19), KRT19 (gene 3880); assay: LTEA_HepaRG_KRT19: Life Technologies and Expression Analysis (LTEA) Assay for Keratin 19 (KRT19) using HepaRG (AID 2283512)
Summary of the method: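 KRT19 transcript measured by TaqMan qRT-PCR, referenced to three housekeeping genes, after HepaRG cells received test chemicals for 48 h. Eight half-log concentrations, top 100 uM, 0.5% DMSO vehicle; increases and decreases both fitted.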

[9] = read-out: JUN Transcription Factor, JUN (gene 3725); assay: LTEA_HepaRG_JUN: Life Technologies and Expression Analysis (LTEA) Assay for JUN Transcription Factor using HepaRG (AID 2283513)
Summary of the method: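 Differentiated HepaRG cells were exposed to chemicals for 48 h in serum-free induction medium, 8 concentrations from 100 uM in half-log steps, 0.5% DMSO vehicle, in duplicate. JUN mRNA was quantified by TaqMan qRT-PCR, normalized to ACTB, GAPDH, POLR2A.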

[10] = read-out: Lipase C (LIPC), LIPC (gene 3990); assay: LTEA_HepaRG_LIPC: Life Technologies and Expression Analysis (LTEA) Assay for Lipase C (LIPC) using HepaRG (AID 2283514)
Summary of the method: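 Read-out is LIPC transcript level by TaqMan qRT-PCR, normalized to three housekeeping genes, after 48 h chemical treatment of human HepaRG liver cells. Curves span eight concentrations topping at 100 uM; activity in either direction scored relative to 0.5% DMSO.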

[11] = read-out: MicroRNA 122 (MIR122), gene 406906; assay: LTEA_HepaRG_MIR122: Life Technologies and Expression Analysis (LTEA) Assay for MicroRNA 122 (MIR122) using HepaRG (AID 2283516); also: the transcript read is the microRNA miR-122
Summary of the method: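 Differentiated human HepaRG cells were exposed 48 h in serum-free induction medium to eight half-log concentrations (top 100 uM, 0.5% DMSO). Transcript level was measured by TaqMan qRT-PCR, normalized to ACTB, GAPDH and POLR2A, and fitted bidirectionally versus DMSO.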

[12] = read-out: matrix metalloproteinase-10 (MMP10), MMP10 (gene 4319); assay: LTEA_HepaRG_MMP10: Life Technologies and Expression Analysis (LTEA) Assay for matrix metalloproteinase-10 (MMP10) using HepaRG (AID 2283517)
Summary of the method: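 Gain or loss of MMP10 mRNA is fitted relative to the 0.5% DMSO vehicle. The human hepatic line HepaRG receives a 48-hour serum-free exposure, in duplicate, with a maximum concentration of 100 uM.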

MYC, MYC (gene 4609) = assay: LTEA_HepaRG_MYC: Life Technologies and Expression Analysis (LTEA) Assay for MYC using HepaRG (AID 2283518)
Summary of the method: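 MYC transcript changes, up or down relative to 0.5% DMSO, from TaqMan qRT-PCR normalized to three housekeeping genes. Human HepaRG cultures received chemicals for 48 h at eight half-log concentrations up to 100 uM, in duplicate.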

[13] = read-out: matrix metalloproteinase-3 (MMP3), MMP3 (gene 4314); assay: LTEA_HepaRG_MMP3: Life Technologies and Expression Analysis (LTEA) Assay for matrix metalloproteinase-3 (MMP3) using HepaRG (AID 2283519)
Summary of the method: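 HepaRG, human; 48 h dosing, 8 conc. (max 100 uM, half-log), duplicate, 0.5% DMSO. Readout: MMP3 transcript by Fluidigm TaqMan qRT-PCR, ACTB/GAPDH/POLR2A-normalised. Gain or loss fitted vs DMSO.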

[14] = read-out: Paternally Expressed 10 (PEG10), PEG10 (gene 23089); assay: LTEA_HepaRG_PEG10: Life Technologies and Expression Analysis (LTEA) Assay for Paternally Expressed 10 (PEG10) using HepaRG (AID 2283520)
Summary of the method: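 Differentiated HepaRG cells, plated 48 h then switched to serum-free induction medium, were exposed in duplicate for 48 h to eight half-log concentrations topping at 100 uM in 0.5% DMSO. PEG10 mRNA was quantified by TaqMan qRT-PCR, normalised to ACTB, GAPDH and POLR2A.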

[15] = read-out: Lipoprotein lipase (LPL), LPL (gene 4023); assay: LTEA_HepaRG_LPL: Life Technologies and Expression Analysis (LTEA) Assay for Lipoprotein lipase (LPL) using HepaRG (AID 2283515)
Summary of the method: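 Read-out is LPL transcript level by qRT-PCR, normalized to three housekeeping genes and fitted bidirectionally against the DMSO control. Human HepaRG cells received chemicals for 48 h at up to 100 uM.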

[16] = read-out: Nuclear factor NF-kappa-B p105 subunit (Homo sapiens) (UniProt P19838); assay: LTEA_HepaRG_NFKB1: Life Technologies and Expression Analysis (LTEA) Assay for Nuclear Factor Kappa B Subunit 1 (NFKB1) using HepaRG (AID 2283521)
Summary of the method: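 Differentiated human HepaRG cells in serum-free induction medium with 0.5% DMSO were exposed for 48 h to eight half-log concentrations, top 100 uM, in duplicate. NFKB1 mRNA measured by Fluidigm TaqMan qRT-PCR, normalised to ACTB, GAPDH and POLR2A; bidirectional fit versus DMSO.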

Sequence of Nuclear factor NF-kappa-B p105 subunit (Homo sapiens) (P19838 whole entry, looked up): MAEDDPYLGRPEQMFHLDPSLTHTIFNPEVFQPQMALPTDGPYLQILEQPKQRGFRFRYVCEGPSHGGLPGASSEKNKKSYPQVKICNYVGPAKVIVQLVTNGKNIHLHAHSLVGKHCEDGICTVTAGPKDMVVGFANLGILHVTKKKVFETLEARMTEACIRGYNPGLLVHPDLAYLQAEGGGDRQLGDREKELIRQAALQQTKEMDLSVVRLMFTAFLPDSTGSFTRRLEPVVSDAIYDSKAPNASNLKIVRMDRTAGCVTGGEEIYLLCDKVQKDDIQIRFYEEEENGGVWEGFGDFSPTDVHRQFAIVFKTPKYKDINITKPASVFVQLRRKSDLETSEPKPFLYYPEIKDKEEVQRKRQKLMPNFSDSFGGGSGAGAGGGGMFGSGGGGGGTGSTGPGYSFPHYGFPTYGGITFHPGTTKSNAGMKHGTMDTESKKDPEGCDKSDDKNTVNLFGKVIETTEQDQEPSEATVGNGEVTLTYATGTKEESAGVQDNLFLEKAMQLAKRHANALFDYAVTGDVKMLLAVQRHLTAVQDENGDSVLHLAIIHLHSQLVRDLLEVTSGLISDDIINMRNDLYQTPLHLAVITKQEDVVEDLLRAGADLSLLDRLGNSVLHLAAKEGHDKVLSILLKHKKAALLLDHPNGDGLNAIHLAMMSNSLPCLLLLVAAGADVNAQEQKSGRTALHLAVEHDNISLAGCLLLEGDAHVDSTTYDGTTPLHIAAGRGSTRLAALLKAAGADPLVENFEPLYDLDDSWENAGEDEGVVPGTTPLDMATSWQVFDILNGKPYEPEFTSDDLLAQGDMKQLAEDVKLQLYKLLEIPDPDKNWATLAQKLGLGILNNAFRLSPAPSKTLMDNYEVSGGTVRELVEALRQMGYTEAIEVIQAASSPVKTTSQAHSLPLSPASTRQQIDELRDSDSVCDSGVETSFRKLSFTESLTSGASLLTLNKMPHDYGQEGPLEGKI

Compound | AC50 [1] | outcome [2] | outcome (HGF (gene 3082)) | outcome [3] | outcome [4] | outcome [5] | outcome [6] | outcome [7] | outcome [8] | outcome [9] | outcome [10] | outcome [11] | outcome [12] | outcome (MYC, MYC (gene 4609)) | AC50 [13] | outcome [14] | outcome [1] | outcome [15] | outcome [13] | outcome [16]
O=P(OCCCl)(OCCCl)OCCCl | 9.92 µM (active) | inactive | inactive | inactive | inactive | inactive | inactive | inactive | inactive | inactive | inactive | inactive | inactive | inactive | 67.3 µM (active) | inactive | – | – | – | –
CCN(CC)CCO | – | inactive | inactive | inactive | inactive | inactive | inactive | – | inactive | inactive | inactive | inactive | inactive | inactive | – | inactive | inactive | inactive | inactive | inactive
O=[N+]([O-])C(Br)(CO)CO | – | inactive | inactive | inactive | inactive | inactive | inactive | – | inactive | inactive | inactive | inactive | inactive | inactive | – | inactive | inactive | inactive | inactive | inactive

From PubChem BioAssay (EPA / NIEHS)
